Reference: PubChem BioAssay (NCATS)
Records with an inconclusive call do not appear. Unmarked numbers belong to inactive results. Active and inactive are the calls of the source. Unless noted, calls follow the shape of the dose curve; as a rule, active = well fitted curve in the direction sought with a large enough effect in the repeat runs; inconclusive = weak or mixed curves; inactive = no such curve, though single readings can be large; an effect the other way counts as inactive or inconclusive.

What follows are compounds tested against Calcium and integrin-binding protein 1 (Homo sapiens) (UniProt Q99828) (assay: Primary qHTS for Identification of Calcium Integrin Binding Protein 1 (CIB1) Competitor (AID 1508620; active = well fitted curve in the direction sought with a large enough effect; an effect the other way counts as inactive or inconclusive;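 also: GST tagged CIB1 binding a fluorescein labelled alphaIIb integrin peptide tracer; top concentration of the series differs between compounds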)). Conditions: CIB1-GST / FITC-alphaIIb peptide fluorescence polarization; series mostly up to 114 µM; activity change, negative = inhibition: at the top concentration.
In short: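 Fluorescence polarization competition: CIB1-GST (1 uM final) preincubated with compound 15 min at room temperature, then FITC-labeled alphaIIb peptide (100 nM final) added for another 15 min. Polarization read at Ex 480/Em 540.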
% is scaled to controls: 0 for no effect and ±100 for the full control effect.

Calcium and integrin-binding protein 1 (Homo sapiens), sequence (Q99828 whole entry, looked up): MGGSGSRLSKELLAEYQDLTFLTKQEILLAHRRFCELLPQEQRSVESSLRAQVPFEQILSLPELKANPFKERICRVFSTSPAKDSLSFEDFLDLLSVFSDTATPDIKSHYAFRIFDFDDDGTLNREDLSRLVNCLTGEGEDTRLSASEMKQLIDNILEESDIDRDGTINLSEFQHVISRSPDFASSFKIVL

SMILES | activity change, negative = inhibition | Potency
COC1=CC(=O)O[C@@H](CCc2ccccc2)C1 | 1.08% | 
CN(C)CCc1c[nH]c2ccc(CN3CCN(C)S3(=O)=O)cc12 | -15.7% | 
CCCCCOc1cc2c(cc1-c1cc(/C=C/C(=O)O)ccc1O)C(C)(C)CCC2(C)C | -7.52% | 
COc1cc(C)[nH]c(=O)c1CNC(=O)c1c(C)n([C@H](C)C2CCOCC2)c2ccccc12 | 3.15% | 
COC1C(O)C(OC2CCC3(C=O)C(CCC4C3CCC3(C)C(C5=CC(=O)OC5)CCC43O)C2)OC(C)C1OC1OC(CO)C(O)C(O)C1O (configuration not stated) | -1.01% [at 30.2 µM] | 
CCOc1ccccc1-n1c(C(C)N2CCN(C(=O)COc3ccc(Cl)cc3)CC2)nc2ccccc2c1=O (configuration not stated) |  | inactive
CC(N)Cc1c[nH]c2ccccc12 (configuration not stated) | 3.09% | 
Cc1c(Cl)cccc1S(=O)(=O)Nc1nc(CC(=O)N2CCN(C)CC2)cs1 | -4.38% | 
Cc1cc(C(=O)CN2CCCC2)c(C)n1-c1ccc(F)cc1 |  | inactive
CN1[C@@H]2CC[C@H]1CC(OC(=O)C1C=Nc3ccccc31)C2 (some centres not stated) | 3.53% | 
COC(=O)C1(C)CCC(O)C2(C)c3cc(O)c(C(C)C)cc3C(O)C(OC(C)=O)C12 (configuration not stated) | -1.14% [at 57.7 µM] | 
CCCN1CCO[C@H]2c3cc(O)ccc3OC[C@@H]21 | 5.26% | 
COC(=O)C1(C)CCC(=O)C2(C)c3c(O)cc(C(C)C)cc3C(O)C(OC(C)=O)C12 (configuration not stated) | 0.545% [at 57.7 µM] | 

Each compound was assayed against Cytochrome P450 2D6 (Homo sapiens) (UniProt P10635) (assay: Cytochrome P450 family 2 subfamily D member 6 (CYP2D6) small molecule antagonists: luciferase biochemical (cell-free) qHTS assay (AID 1645840; also: nearly all actives have a fitted effect of over 55% in size; also: potency is read from the fitted curve at half-maximal effect)). Conditions: P450-Glo CYP2D6 enzyme, luciferin luminescence, 1 h; series mostly up to 57.4 µM; activity change, negative = inhibition: at the top concentration.
In short: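 P450-Glo luminescent screen: recombinant CYP2D6 enzyme–proluciferin substrate mix preincubated with compound 10 min at room temperature, then NADPH regeneration added for 1 h at room temperature. Detection reagent added for 20 min; luciferin light read as relative luminescence units.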

Cytochrome P450 2D6 (Homo sapiens), sequence (P10635 whole entry, looked up): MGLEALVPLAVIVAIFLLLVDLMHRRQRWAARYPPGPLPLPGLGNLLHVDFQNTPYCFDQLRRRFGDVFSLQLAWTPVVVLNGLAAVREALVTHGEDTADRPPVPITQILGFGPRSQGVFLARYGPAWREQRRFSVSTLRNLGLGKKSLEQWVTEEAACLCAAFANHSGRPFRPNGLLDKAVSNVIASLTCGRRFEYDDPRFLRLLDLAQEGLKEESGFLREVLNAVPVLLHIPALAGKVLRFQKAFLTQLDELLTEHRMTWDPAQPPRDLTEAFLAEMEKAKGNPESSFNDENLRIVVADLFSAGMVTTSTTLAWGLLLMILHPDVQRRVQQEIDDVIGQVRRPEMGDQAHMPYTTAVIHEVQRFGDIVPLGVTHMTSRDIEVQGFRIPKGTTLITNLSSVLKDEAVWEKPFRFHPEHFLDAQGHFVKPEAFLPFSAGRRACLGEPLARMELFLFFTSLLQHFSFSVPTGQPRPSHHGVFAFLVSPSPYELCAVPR

SMILES | Potency | activity change, negative = inhibition
CN(C(=O)Cc1ccccc1)C(CN1CCCC1)c1ccccc1 (configuration not stated) | 0.0849 µM (active) | 
CCCCCCn1c(=O)c(C(=O)Nc2ccc(C(=O)OCCC)cc2)c(O)c2ccccc21 |  | 17.6%
Clc1ccc(OCC2=NCCN2)cc1Cl | 8.49 µM (active) | 
COC(=O)N1CCN(C(=O)Cc2ccc(Cl)c(Cl)c2)[C@@H](CN2CCCC2)C1 | 4.77 µM (active) | 
COc1ccccc1CN[C@H]1C2CCN(CC2)[C@H]1C(c1ccccc1)c1ccccc1 | 0.19 µM (active) | 
CCc1[nH]c2ccc(OC)cc2c1CCN(C)C | 1.9 µM (active) | 
OC1(c2ccc(Cl)cc2)c2ccccc2C2=NCCN21 (configuration not stated) | 2.68 µM (active) | 
OCCCCC#Cc1cncc(OC[C@@H]2CCN2)c1 |  | -1.34%
COc1cc(CCNCc2ccccc2O)c(OC)cc1C#N | 1.9 µM (active) | 
Cc1cccc(NC(=O)N[C@@H]2N=C(c3ccccc3)c3ccccc3N(C)C2=O)c1 |  | -1.42%
CC(C)[C@@H](CN1CC[C@@](C)(c2cccc(O)c2)[C@@H](C)C1)NC(=O)[C@H]1Cc2ccc(O)cc2CN1 | 6.01 µM (active) | 
Cc1cn(C[C@H](N)C(=O)O)c(=O)n(Cc2cc(-c3ccccc3)sc2C(=O)O)c1=O |  | 0.347%
CCCSP(=O)(OCC)SCCC | 58.4 µM (active) | 
CC(C)(C)c1cc(C(C)(C)C)c2c(c1)C(O)(C(F)(F)F)C(=O)O2 (configuration not stated) |  | 14.7%
Cn1ncnc1COc1nn2c(-c3c(F)cccc3F)nnc2cc1C1CCC1 |  | 1.62%
CCc1c(C(=O)C(N)=O)c2c(OCC(=O)OC)cccc2n1Cc1ccccc1 |  | -0.797%
COc1cc(C)[nH]c(=O)c1CNC(=O)c1c(C)n([C@H](C)C2CCOCC2)c2ccccc12 |  | 7.45%
CCOc1ccccc1-n1c(C(C)N2CCN(C(=O)COc3ccc(Cl)cc3)CC2)nc2ccccc2c1=O (configuration not stated) |  | -29.5%
CC(N)Cc1c[nH]c2ccccc12 (configuration not stated) | 23.9 µM (active) | 
Cc1c(Cl)cccc1S(=O)(=O)Nc1nc(CC(=O)N2CCN(C)CC2)cs1 |  | -0.703%
Cc1cc(C(=O)CN2CCCC2)c(C)n1-c1ccc(F)cc1 | 0.952 µM (active) | 

Each compound was assayed against Cytochrome P450 2C9 (Homo sapiens) (UniProt P11712) (assay: Cytochrome P450 family 2 subfamily C member 9 (CYP2C9) small molecule antagonists: luciferase biochemical (cell-free) qHTS assay (AID 1645842; also: nearly all actives have a fitted effect of over 55% in size; also: potency is read from the fitted curve at half-maximal effect)). Conditions: P450-Glo CYP2C9 enzyme assay, luciferin luminescence; series mostly up to 57.4 µM; activity change, negative = inhibition: at the top concentration.
In short: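 Luminescence, after 20 min with luciferin detection reagent, reflected CYP2C9 turnover during a 1 h NADPH-driven reaction at 37C. Enzyme-substrate mix contained 0.4% bovine serum albumin and was preincubated with compound 10 min at room temperature.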

Cytochrome P450 2C9 (Homo sapiens), sequence (P11712 whole entry, looked up): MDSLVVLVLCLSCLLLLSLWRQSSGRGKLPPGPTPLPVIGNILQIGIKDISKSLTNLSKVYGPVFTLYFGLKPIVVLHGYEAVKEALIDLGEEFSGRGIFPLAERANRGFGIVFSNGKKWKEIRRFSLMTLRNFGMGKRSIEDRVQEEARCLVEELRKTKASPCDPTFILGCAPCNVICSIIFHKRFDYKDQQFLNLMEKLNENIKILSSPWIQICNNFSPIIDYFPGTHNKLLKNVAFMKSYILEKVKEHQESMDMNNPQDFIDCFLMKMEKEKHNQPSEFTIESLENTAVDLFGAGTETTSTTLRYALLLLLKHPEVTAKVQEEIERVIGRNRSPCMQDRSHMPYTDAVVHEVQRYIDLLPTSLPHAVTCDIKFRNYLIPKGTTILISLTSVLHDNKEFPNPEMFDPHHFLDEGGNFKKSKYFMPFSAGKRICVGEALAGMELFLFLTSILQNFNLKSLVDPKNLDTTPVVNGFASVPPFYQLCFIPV

SMILES | activity change, negative = inhibition | Potency
CCCCCCn1c(=O)c(C(=O)Nc2ccc(C(=O)OCCC)cc2)c(O)c2ccccc21 | 7.72% | 
Clc1ccc(OCC2=NCCN2)cc1Cl | 0.557% | 
C[C@H](NC(=O)Cc1cc(F)cc(F)c1)C(=O)N[C@@H]1N=C(c2ccccc2)c2ccccc2N(C)C1=O | 1.74% | 
COC(=O)N1CCN(C(=O)Cc2ccc(Cl)c(Cl)c2)[C@@H](CN2CCCC2)C1 | -12.5% | 
C[C@@](O)(COc1ccc(C#N)cc1)C(=O)Nc1ccc(C#N)c(C(F)(F)F)c1 |  | 1.51 µM (active)
COc1ccccc1CN[C@H]1C2CCN(CC2)[C@H]1C(c1ccccc1)c1ccccc1 | -0.148% | 
CCc1[nH]c2ccc(OC)cc2c1CCN(C)C | -0.504% | 
OC1(c2ccc(Cl)cc2)c2ccccc2C2=NCCN21 (configuration not stated) |  | 15.1 µM (active)
OCCCCC#Cc1cncc(OC[C@@H]2CCN2)c1 | 0.949% | 
COc1cc(CCNCc2ccccc2O)c(OC)cc1C#N |  | 9.52 µM (active)
Cc1cccc(NC(=O)N[C@@H]2N=C(c3ccccc3)c3ccccc3N(C)C2=O)c1 |  | 12 µM (active)
CC(C)[C@@H](CN1CC[C@@](C)(c2cccc(O)c2)[C@@H](C)C1)NC(=O)[C@H]1Cc2ccc(O)cc2CN1 | -19.9% | 
Cc1cn(C[C@H](N)C(=O)O)c(=O)n(Cc2cc(-c3ccccc3)sc2C(=O)O)c1=O | 0.203% | 
CC(C)(C)c1cc(C(C)(C)C)c2c(c1)C(O)(C(F)(F)F)C(=O)O2 (configuration not stated) |  | 21.3 µM (active)
Cn1ncnc1COc1nn2c(-c3c(F)cccc3F)nnc2cc1C1CCC1 |  | 6.74 µM (active)
CCc1c(C(=O)C(N)=O)c2c(OCC(=O)OC)cccc2n1Cc1ccccc1 |  | 13.5 µM (active)
CN(C)CCc1c[nH]c2ccc(CN3CCN(C)S3(=O)=O)cc12 | 0.193% | 
CCCCCOc1cc2c(cc1-c1cc(/C=C/C(=O)O)ccc1O)C(C)(C)CCC2(C)C |  | 12 µM (active)
COc1cc(C)[nH]c(=O)c1CNC(=O)c1c(C)n([C@H](C)C2CCOCC2)c2ccccc12 |  | 13.5 µM (active)
CCOc1ccccc1-n1c(C(C)N2CCN(C(=O)COc3ccc(Cl)cc3)CC2)nc2ccccc2c1=O (configuration not stated) |  | 13.5 µM (active)
CC(N)Cc1c[nH]c2ccccc12 (configuration not stated) | -6.63% | 
Cc1c(Cl)cccc1S(=O)(=O)Nc1nc(CC(=O)N2CCN(C)CC2)cs1 |  | 21.3 µM (active)
Cc1cc(C(=O)CN2CCCC2)c(C)n1-c1ccc(F)cc1 | 6.63% | 
